The list is not random: actives were taken first. Their share in the collection is about 3.9%.
esBAF inh – SWI/SNF esBAF complex inhibition; mouse ES cells, Bmi1-luciferase knock-in reporter, 24 h; 100% = twice the neutral-well signal; reporter increase, % at 12.5 µM; actives 2% (n = 350,000); AID 602393; in the data active = activation above about 40%; inconclusive = no clear call, values can overlap the other calls;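 note: 0% = median of the plate's neutral control wells and 100% = double that signal; a rise in the Bmi1 reporter signal indicates esBAF inhibition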
MITF TRPM1 HTS – MITF TRPM1 promoter activation in melanoma cells | AID 588334 | SK-MEL-5 TRPM1-promoter luciferase, 24 h; % of positive control, neutral wells = 0 | activation, % at 12.5 µM | actives 0.75% (n = 300,000);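 active = mean activation of at least 80% with every replicate also reaching 80%; inconclusive = mean reaches 80% but some replicate falls short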;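 note: 0% = neutral control wells and 100% = parthenolide positive control wells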
HSF1 activator – increases HSF-1 driven luciferase reporter signal; AID 504408; NIH3T3-HGL HSF-1 luciferase reporter, MG132, 8 h; 100% = twice DMSO control signal; activation, % at 9 µM; actives 1.7% (n = 300,000);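 active = mean replicate activation of at least 50% with a set share of replicates each reaching 50%; inconclusive = only one of those two conditions met; inactive = mean below 50% and too few replicates reaching it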;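 note: 0% = median of the neutral control wells and 100% = twice that signal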
HSF1 inh – HSF1 inhibition; NIH3T3-HGL HSE-luciferase, MG132-induced, luminescence 8 h; stronger effect = lower value; activity change, negative = inhibition, % at 7.5 µM (by protocol); actives 0.77% (n = 300,000); AID 2098;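 active = more than half of replicate wells show activity change below -50%, luminescence cut by over half; inconclusive = some wells, but at most half, below -50%; inactive = no replicate well below -50%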;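 note: luciferase reports HSF-1 transcriptional activity via heat shock element; 0% = median of DMSO wells and -100% = zero luminescence signal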
Wnt act – activates Wnt/beta-catenin signaling in a reporter cell assay; activation, % at 9.35 µM; activator, plate reader; actives 1.2% (n = 300,000); AID 743398; in the data active = activation above about 30%, passing the limit was not always enough; inconclusive = no clear call, values can overlap the other calls;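 note: 0% = neutral control wells and 100% = positive control wells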
* marks the source's active call; other numbers are inactive results; ? = inconclusive; . = no result given.

SMILES	esBAF inh	MITF TRPM1 HTS	HSF1 activator	HSF1 inh	Wnt act
CC(/C=C/c1ccco1)=N/NC(=O)OC(C)(C)C	.	33	8	-2	57*
COc1ccc(-c2nc(-c3cccs3)c(-c3cccs3)[nH]2)cc1OC	15	17	12	13	-1
CCOc1ccc(-c2cnc3ccccc3n2)cc1	.	.	-58	-58*	28
CN(C)/C=C/C=C1C(=O)CCCC1=O	-2	-3	2	-1	73*
Nc1c(C(=O)N2CCCCC2)sc2nc3c(cc12)CCCC3	54*	80	-2	-1	-2
O=C(Oc1ccc(Cl)cc1)N1CCCCC1	50*	.	16	5	.
CC1CC2=C(C(=O)O1)C(c1ccccc1)Nc1ccccc1N2 (stereo unspecified)	.	-8	21	5	0
Cc1ccc(C)c(NC(=S)c2ccc3ccccc3n2)c1	76*	44	44	24	22
Cc1cc(C)c(C(=O)/C=C/c2cccc3ccccc23)c(=O)[nH]1	.	-87	84*	65	-6
O=C(O)c1ccccc1N=Nc1ccc(O)cc1	-1	-2	-5	-1	5
N#C[C@H]1[C@H](c2ccccc2)[C@H](CO)N1C(=O)c1cc(Cl)cc(Cl)c1	0	.	.	.	.
C[C@@H](NC(=O)C[C@H]1CC[C@H]2[C@@H](COC[C@@H](O)CN2C(=O)Nc2cc(Cl)cc(Cl)c2)O1)c1ccccc1	3	.	.	.	.
Cc1nn(-c2ccccc2)c2sc(C(=O)N3CCCCC3)cc12	45*	19	13	22	-2
CCCCCCC(=O)N(O)C1CC(=O)N(c2ccc(Cl)cc2)C1=O (stereo unspecified)	.	.	6	4	52*
CO[C@@H]1CN(C)C(=O)c2cc(NS(=O)(=O)c3ccc(Cl)cc3)ccc2OC[C@H](C)NC[C@H]1C	3	.	.	.	.
CO[C@@H]1CN(C)C(=O)c2cc(NC(=O)C3CCC3)ccc2OC[C@H](C)N(C)C[C@H]1C	-2	.	.	.	.
c1ccc(-c2nnsc2Sc2ccccn2)cc1	54*	48	3	5	36*
C[C@H](CO)N1C[C@H](C)[C@H](CN(C)CC2CCCCC2)Oc2ccc(NS(=O)(=O)c3ccc(Cl)cc3)cc2CC1=O	0	.	.	.	.
Cc1cccn2c(=O)c3cc(C(=O)N4CCCCC4)sc3nc12	47*	14	16	7	10
O=C(Nc1nc2ccc(Cl)cc2s1)c1ccc(Br)o1	62*	59	40	23	10
Nc1nnc(CSCc2ccccc2Cl)s1	.	.	56*	16	0
CC(=O)OC(C(=O)Nc1nccs1)c1ccccc1 (stereo unspecified)	1	.	-1	-1	0
N#CC1=C(N)Oc2c(ccc3ccccc23)C1c1ccsc1 (stereo unspecified)	-12	.	65*	45	-3
COc1ccc(CCNCc2cc(C)n(-c3ccc(OC)cc3)c2C)cc1	-1	5	67*	18	3
O=C(COc1ccccc1)N1CCCC1	.	0	-10	-1	-3
SMILES	esBAF inh	MITF TRPM1 HTS	HSF1 activator	HSF1 inh	Wnt act
O=c1oc(/C=C/c2ccccc2)nc2sc3c(c12)CCC3	.	105*	3	-1	6
O=S(=O)(N[C@H]1CC[C@H](CCn2cc(C3CC3)nn2)O[C@@H]1CO)c1ccc(F)cc1	-1	.	.	.	.
CN(C(=O)c1cccc(COc2ccc(Cl)cc2Cl)c1)c1ccccc1	72*	38	-26	-15	.
CCS(=O)(=O)Nc1ccc2c(c1)C(=O)N(C)C[C@@H](OC)[C@@H](C)CN(C(=O)C1CCC1)[C@@H](C)CO2	0	.	.	.	.
O=S(=O)(Nc1cccc2cccnc12)c1ccccc1	3	-89	94*	73	4
COc1ccc(C(C#N)=Cc2cc(OC)c(OC)c(OC)c2)cc1	.	.	.	.	-8
C[C@@H]1CCCCO[C@H](CN(C)C(=O)Nc2cccc3ccccc23)[C@H](C)CN([C@@H](C)CO)C(=O)c2cc(NC(=O)Cc3ccccc3)ccc2O1	20	.	.	.	.
CN(C)c1ccc(NC(=O)c2ccc(COc3cccc(Cl)c3)o2)cc1	74*	13	40	24	.
COc1ccccc1NC(=O)CSc1nnc(-c2ccc(C)cc2)o1	-13	.	33	11	58*
COC(=O)c1c(C)[nH]c(C(=O)C(C)OC(=O)C2CC(=O)N(CCc3ccccc3)C2)c1C (stereo unspecified)	-5	-7	.	.	50*
COc1ccc2oc(=N)c(C(=O)Nc3ccc(C)cc3)cc2c1	43*	25	12	0	13
COCCCNC(=S)N/N=C/c1ccccc1O	49*	.	.	.	3
Cc1ccc(Nc2nc(N)nc(COC(=O)c3ccc(Br)o3)n2)cc1	29	48	.	.	-5
CCC(=O)N(C)C[C@@H]1Oc2cc(C#CC3(O)CCCC3)ccc2S(=O)(=O)N([C@H](C)CO)C[C@@H]1C	-5	.	.	.	.
COc1ccc(CNc2ccc(C)c(C)c2)cc1	.	15	16	-2	-2
O=C(Nc1ccc(NC(=O)c2ccco2)nc1)c1ccco1	.	-2	3	15	-4
COCCNC(=O)C[C@H]1C=C[C@@H](NC(=O)NC2CCCCC2)[C@@H](CO)O1	2	.	.	.	.
Cc1cccc(N2C(=O)CS/C2=N\NC(=O)c2ccc(Br)cc2)c1C	-1	2	-78	-72*	0
C[C@@H]1CN([C@H](C)CO)C(=O)Cc2cc(NC(=O)NC3CCCCC3)ccc2O[C@H]1CN(C)S(=O)(=O)c1cccs1	4	.	.	.	.
CC(Sc1ccc2c(c1)OCCO2)C(=O)Nc1ccc2c(c1)OCO2 (stereo unspecified)	13	3	34	12	.
Cc1noc(C)c1NC(=O)Nc1ccc2c(c1)C(=O)N([C@@H](C)CO)C[C@H](C)[C@@H](CN(C)S(=O)(=O)c1ccc(Cl)cc1)OCCCC[C@@H](C)O2	3	.	.	.	.
Cc1ccc(SC2=C(Sc3ccc(C)cc3)C(=O)c3ccccc3C2=O)cc1	42*	-19	13	15	14
O=C(NN=C1CCCCCCC1)c1ccc(F)cc1	.	8	23	-3	-1
Cc1ccc(-c2cc(N)n(-c3ccc(C)cc3)n2)cc1	47*	87*	9	2	.
Cn1ccnc1SCC(=O)c1cccc(Br)c1	30	61	26	10	.
Fc1ccc2cnc(-c3ccccc3F)cc2c1	54*	27	.	.	12
C[C@@H]1CN([C@H](C)CO)C(=O)c2cc(NC(=O)Nc3ccccc3)ccc2O[C@@H](C)CCCCO[C@@H]1CN(C)C(=O)NC1CCCCC1	-5	.	.	.	.

High-throughput results (PubChem BioAssay)
